# VACV E9 pol inh: vaccinia E9 polymerase processive synthesis inhibitors, primary screen, biochemical, absorbance. Vaccinia virus DNA polymerase (E9) processive complex. in vitro processive DNA synthesis, absorbance read-out; hits give low values. normalized absorbance, % (test concentration not listed). actives 0.94% (n = 46,000). AID 493162, 2011; in the data active means normalized absorbance mostly below about 85%, no sharp cut-off; inactive means mostly above about 86%
# Starred values were filed as active, the others as inactive. This excerpt belongs to a sample that is enriched for hits.
SMILES,VACV E9 pol inh
c1ccc(CC2COC(C3=N[C@@H](Cc4ccccc4)CO3)=N2)cc1 (some centres not stated),99
O=C(O)c1cccc(-c2ccc(/C=c3/sc4nc5ccccc5n4c3=O)o2)c1,100
CN(C)C(=O)n1nc2c3c(cccc31)C(=O)c1ccccc1-2,69
COc1ccc(S(=O)(=O)N2CCN=C2SC)cc1,115
N#C/C=C(\Cl)c1ccccc1,83
O=S(=O)(c1ccc(Cl)cc1)N1CCCC2CCCCC21 (configuration not stated),101
CCSc1nc2ccccc2n1CC(=O)O,101
CC(C)[C@@H](C)/C=C/[C@@H](C)C1CC[C@H]2/C(=C/C=C3\C[C@@H](O)CC[C@@H]3C)CCC[C@]12C (some centres not stated),100
COc1ccc(C2=NS(=O)(=O)N(C)C(C(=O)N3CCC(C)CC3)=C2)cc1OC,104
C(=Nc1cccc(/N=C/c2ccco2)n1)c1ccco1,99
NN(Cc1ccccc1)c1ccccc1,98
Cc1cc(Nc2ccc(O)cc2)c2ccccc2n1,84
Cc1nnc(-c2cccc(C(F)(F)F)c2)[nH]c1=O,91
CCS(=O)(=O)N1CCN=C1SCc1cccc2ccccc12,29*
CCOC(=O)c1oc2ccccc2c1NC(=O)c1ccc(S(=O)(=O)N(C)C)cc1,104
CCn1cc(CCCC(=O)NCCN2CCN(C)CC2)c2ccccc21,93
O=S(=O)(c1ccc2[nH]c3c(c2c1)CCCC3)N1CCCc2ccccc21,102
O=c1cc(-c2ccccc2)[nH]c(=S)[nH]1,100
CCC1CCCCN1C(=O)C1=CC(c2ccc(OC)cc2)=NS(=O)(=O)N1C (configuration not stated),87
N#CC(C#N)=C(Nc1ccc(Br)cc1)SCc1ccc(F)cc1,86
CC1CCCCN1C(=O)CC(=O)N1CCCCC1C (configuration not stated),100
O=C(COc1ccc2oc3c(c2c1)CCCC3)Nc1ccncc1,107
NC(=O)Cn1cc(/C=C2/C(=O)NC(=O)N(C3CCCCC3)C2=O)c2ccccc21,100
O=C1c2cccc3cccc(c23)C(=O)N1NCCO,80*
NS(=O)(=O)c1ccc2c3c(cccc13)C(=O)N2,96
SMILES,VACV E9 pol inh
Cc1[nH]n(-c2ccccc2)c(=O)c1Sc1ccccc1,95
Cc1nc2ccccc2c2oc(C(=O)NCCN(C)C3CCCCC3)cc12,46*
CCN1/C(=C/c2scc[n+]2C)C=C(C)c2cc(OC)c3ccccc3c21,27*
COc1ccc2c(c1)c(C(=O)CSc1ccccc1)c(C)n2C,95
CCOC(=O)N1CCN(S(=O)(=O)c2ccccc2)CC1,100
Cc1c(C(=O)NCc2ccco2)cc(-c2ccccc2)n1CCSCc1c(F)cccc1Cl,100
CCC(C)(C(=O)Nc1cccc(C)c1)N1CCC1=O (configuration not stated),101
CC(Oc1ccc(-c2ccccc2)c(F)c1)c1ccnc(N)n1 (configuration not stated),96
COc1ncnc2sc(-c3ccccc3)cc12,103
CC(=O)Nc1ccccc1OC(=O)c1sc2ccccc2c1Cl,104
CCOc1ccc2nc3n(c2c1)CC(O)CS3 (configuration not stated),121
O=C(CN1C(=O)/C(=C\C=C\c2ccccc2)SC1=S)Nc1ccc(F)cc1,98
C=Cc1c(C)c2cc3[nH]c(cc4nc(cc5nc(cc1[nH]2)C(C)=C5CCC(=O)O)C(CCC(=O)O)=C4C)c(C)c3C=C,22*
O=C(O)c1ccc2c(c1)NC(=O)C1CCCN21 (configuration not stated),48*
CC(=O)N(C(C)=O)c1nccc(-c2c(-c3ccccc3)noc2C)n1,97
O=S(=O)(NCCNC/C=C/c1ccc(Br)cc1)c1cccc2cnccc12,89*
C=CCN(CC=C)C(=O)Nc1c(C)cc(C)c2c1CC(C)(C)C2=O,107
O=C(O)CCC(=O)Nc1cccc(O)c1,100
O=C(Cc1ccc(Cl)cc1)c1ccc(Cl)cc1,79*
O=C(O)c1cccc(NC(=O)C2CCCCC2C(=O)O)c1 (configuration not stated),100
O=C(NC1CCCCC1)c1cc2c(=O)[nH]c3ccccc3c2s1,100
Cc1ccc2oc(=O)c3cc(C(=O)NCCCN4CCCCCC4)sc3c2c1,68*
O=C(CSC1=NCCc2ccccc21)c1ccc(-c2ccccc2)cc1,69*
CCC(=O)NC1CC(C(C)(C)NC(=O)CC)CC=C1C (configuration not stated),96
O=C(COC(=O)c1cccnc1Cl)NCc1ccc(Cl)cc1,102
SMILES,VACV E9 pol inh
CN(C(=O)c1ccc2c(=O)n3c(nc2c1)CCCCC3)C1CCCCC1,67*
O=C1c2ccccc2-c2onc3c(Br)cc(NCc4ccccc4)c1c23,99
CN(C(=O)CSCc1ccco1)c1ccccc1,97
COc1ccc(Nc2cc(C(=O)NCCC(C)C)c3ccccc3n2)cc1,99
CSc1nnc2c(n1)OC=Nc1ccc(Cl)cc1-2,102
Cc1cc2oc(=O)cc(-c3ccccc3)c2c(O)c1CN1CCOCC1,102
Cc1ccc2c(Sc3ccc(Cl)cc3)c(C(=O)O)[nH]c2c1,57*
O=C(O)CCc1nc2ccc(C(=O)O)cc2[nH]1,100
CCOC(=O)c1cc(-c2ccccc2)n(-c2cccc(C(=O)N3CCCC3)c2)c1C,78
O=C(Oc1ccc(C=Nc2cccc(Br)c2)cc1)c1ccncc1,100
CCc1ccc(Nc2c3c(nc4ccccc24)CCCC3)cc1,91
CC(=O)/C(C#N)=C(\N=C\N(C)C)SCc1c(Cl)cccc1Cl,102
COc1ccc(C(=O)N(CC(=O)Nc2nn(-c3ccccc3)nc2C(N)=O)Cc2ccccc2)cc1,100
O=C(Nc1ccccc1C(=O)O)OCC1c2ccccc2-c2ccccc21,41*
CC(CN1CCNCC1)(NS(=O)(=O)c1ccccc1)c1ccccc1 (configuration not stated),96

# High-throughput results from PubChem BioAssay.
